Records with an inconclusive call do not appear. Calls of active or inactive are those of the source. Unless noted, calls follow the shape of the full dose curve.
Assays:
[1] = molecular target: Alpha-galactosidase (Coffea arabica) (UniProt Q42656); test: Counterscreen for Glucocerebrosidase Inhibitors: qHTS Assay for Coffee Bean alpha-Galactosidase at pH 4.5 (AID 957; active = well fitted curve in the direction sought with a large enough effect; an effect the other way counts as inactive or inconclusive;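 also: series mostly up to about 77 µM; plate controls were enzyme alone for no effect and no enzyme for full effect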)
Procedure, shortened: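 Coffee bean enzyme (2 nM) with 80 uM 4-methylumbelliferyl alpha-D-galactopyranoside in 50 mM citric acid, 0.005% Tween-20, pH 4.5, 20 min at room temperature; compounds 0.7 nM–77 uM. Stopped at pH 10, fluorescence 365/440 nm; AC50 from Hill fits.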

[2] = molecular target: Alpha-galactosidase (Coffea arabica) (UniProt Q42656); test: Counterscreen for Glucocerebrosidase Inhibitors: qHTS Assay for Coffee Bean alpha-Galactosidase at pH 5.9 (AID 998; active = well fitted curve in the direction sought with a large enough effect; an effect the other way counts as inactive or inconclusive;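 also: plate controls were uninhibited enzyme for no effect and no-enzyme basal signal for full effect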)
Procedure, shortened: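 Green coffee bean enzyme (2 nM) with 4-methylumbelliferyl alpha-D-galactopyranoside (80 uM) in 50 mM citric acid, 0.005% Tween-20, pH 5.9, 20 min at room temperature; compounds 0.7 nM–77 uM. Stopped at pH 10, fluorescence Ex365/Em440; Hill-fit AC50.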

[3] = Inducers of the Endoplasmic Reticulum Stress Response (ERSR) in human glioma: Validation (AID 504836; active = well fitted curve in the direction sought with a large enough effect; an effect the other way counts as inactive or inconclusive; also: 0% is about no effect)
Procedure, shortened: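 Stably transfected U87-MG glioma cells carrying a GRP78-based luciferase sensor; 16 h compound incubation. Luminescence end-point read 10 min after Bright-Glo addition at room temperature.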

[4] = qHTS for Inhibitors of the Functional Ribonucleoprotein Complex (vRNP) of Lassa (LASV) Arenavirus: LASV Primary Screen - GLuc reporter signal (AID 1347082; calls by dose curve; tested in HEK293 reporter line; also: series mostly up to about 57 µM; % is scaled to controls: 0 for no effect and ±100 for the full control effect; nearly all actives have a fitted effect of over 60% in size)
[5] = qHTS for Inhibitors of the Functional Ribonucleoprotein Complex (vRNP) of Lassa (LASV) Arenavirus: Viability assay - alamar blue signal for LASV Primary Screen (AID 1347083; calls by dose curve; tested in HEK293 reporter line; also: series mostly up to about 57 µM; % is scaled to controls: 0 for no effect and ±100 for the full control effect; nearly all actives have a fitted effect of over 80% in size)
[6] = qHTS for Inhibitors of the Functional Ribonucleoprotein Complex (vRNP) of Lymphocytic Choriomeningitis Arenaviruses (LCMV): Viability assay - alamar blue signal for LCMV Primary Screen (AID 1347085; calls by dose curve; tested in HEK293 reporter line; also: series mostly up to about 57 µM; % is scaled to controls: 0 for no effect and ±100 for the full control effect; nearly all actives have a fitted effect of over 80% in size)
[7] = molecular target: Nucleoprotein (Lymphocytic choriomeningitis virus (strain Armstrong)) (UniProt P09992); test: qHTS for Inhibitors of the Functional Ribonucleoprotein Complex (vRNP) of Lymphocytic Choriomeningitis Arenaviruses (LCMV): LCMV Primary Screen - GLuc reporter signal (AID 1347086); also: series mostly up to about 57 µM; % is scaled to controls: 0 for no effect and ±100 for the full control effect; nearly all actives have a fitted effect of over 70% in size
[8] = molecular target: Bile acid receptor (Homo sapiens) (UniProt Q96RI1); test: qHTS assay for small molecule agonists of farnesoid X receptor signaling (AID 588527); conditions: HEK293T FXR-UAS-bla, beta-lactamase ratio, 16 h; activation: stronger effect = higher value;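 also: series mostly up to about 77 µM; 0% = vehicle basal and 100% = reference agonist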
Procedure, shortened: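 Quantitative HTS used FXR-UAS-bla HEK293T cells with 16 h compound incubation at 37 C. EC50 values came from concentration-response curves normalized to chenodeoxycholic acid.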

[9] = molecular target: Peroxisome proliferator-activated receptor delta (Homo sapiens) (UniProt Q03181); test: qHTS assay for small molecule agonists of peroxisome proliferator-activated receptor delta signaling (AID 588534);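 also: 0% = DMSO basal wells and 100% = positive control agonist at 10 µM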
Procedure, shortened: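 Cells carrying a PPAR-delta beta-lactamase reporter were treated with compounds for 18 h at 37 °C in agonist mode. CCF4 fluorescence was read after 2 h; EC50 and efficacy from Hill fits.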

[10] = molecular target: Estrogen receptor (Homo sapiens) (UniProt P03372); test: qHTS assay for small molecule antagonists of estrogen receptor alpha signaling (AID 588513; active = well fitted curve in the direction sought with a large enough effect in the signal ratio, with a control signal flat, not every such curve was filed as active; the % refers to the signal ratio; also: % is scaled to controls: 0 for no effect and ±100 for the full control effect)
Procedure, shortened: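 ER-alpha-UAS-bla GripTite HEK 293 cells in 2% charcoal/dextran-treated FBS medium; compounds titrated (1:2, duplicate), then stimulated with 0.5 nM 17-beta-estradiol for 18 h at 37C. CCF4 beta-lactamase fluorescence; Hill-fit IC50 and efficacy.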

[11] = molecular target: Estrogen receptor (Homo sapiens) (UniProt P03372); test: qHTS assay for small molecule agonists of estrogen receptor alpha signaling (AID 588514);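 also: 0% = vehicle only and 100% = reference agonist; nearly all actives have a fitted effect of over 70% in size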
Procedure, shortened: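 ER-alpha-UAS-bla GripTite HEK293 cells, 5000/well in 2% charcoal/dextran-stripped FBS medium, treated with compound titrations 18 h at 37 C. CCF4 beta-lactamase read by fluorescence after 2 h RT; normalised to 20 nM 17-beta-estradiol (100%) and DMSO (0%), Hill fit for EC50 and efficacy.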

[12] = molecular target: Glucocorticoid receptor (Homo sapiens) (UniProt P04150); test: qHTS assay for small molecule agonists of glucocorticoid receptor signaling (AID 588532; active = well fitted curve in the direction sought with a large enough effect in the signal ratio, with a control signal flat; the % refers to the signal ratio;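 also: 100% = dexamethasone at 0.1 µM and 0% = DMSO only wells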); conditions: HeLa MMTV-bla, beta-lactamase ratio, agonist, 18 h; stronger effect = higher value; percent of dexamethasone control, DMSO zero
Procedure, shortened: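 HeLa GRE-bla reporter cells; 18 h compound exposure at 37 C; 2 h CCF4 loading at room temperature; fluorescence at 460 and 530 nm; EC50 by Hill equation.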

[13] = molecular target: Glucocorticoid receptor (Homo sapiens) (UniProt P04150); test: qHTS assay for small molecule antagonists of glucocorticoid receptor signaling (AID 588533; active = well fitted inhibition curve with a large enough effect in the signal ratio, with a control signal flat, not every such curve was filed as active; the % refers to the signal ratio;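 also: cells stimulated with 2 nM dexamethasone as agonist; % is scaled to controls: 0 for no effect and ±100 for the full control effect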)
Procedure, shortened: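 Antagonist-mode qHTS: compound titrations added to GRE-bla HeLa cells, then dexamethasone 2 nM final; 18 h, 37 C. CCF4 FRET fluorescence normalized to dexamethasone and DMSO; IC50 from Hill fit.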

[14] = qHTS assay for small molecule antagonists of peroxisome proliferator-activated receptor delta signaling (AID 588535; active = well fitted inhibition curve with a large enough effect in the signal ratio, with a control signal flat, not every such curve was filed as active; the % refers to the signal ratio;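 as to max response: cells co-treated with a PPAR-delta agonist as stimulator during compound exposure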); conditions: HEK293T PPARd-UAS-bla, beta-lactamase FRET ratio, 18 h; 460 nm channel
Procedure, shortened: (§1)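 Antagonist-mode beta-lactamase reporter (GeneBLAzer PPAR-delta-UAS-bla) in HEK293T cells, 2% charcoal/dextran FBS, 4000 cells/well. Compound titrations, 18 h at 37 C; CCF4 ratio read, IC50 and efficacy from Hill fits.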

[15] = molecular target: Peroxisome proliferator-activated receptor delta (Homo sapiens) (UniProt Q03181); test: as above
Procedure, shortened: as §1

[16] = molecular target: Peroxisome proliferator-activated receptor gamma (Homo sapiens) (UniProt P37231); test: qHTS assay for small molecule agonists of peroxisome proliferator-activated receptor gamma signaling (AID 588536; active = well fitted curve in the direction sought with a large enough effect in the signal ratio, with a control signal flat, not every such curve was filed as active; the % refers to the signal ratio;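 also: 0% = DMSO basal wells and 100% = rosiglitazone at 2 µM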)
Procedure, shortened: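 HEK293 UAS-bla reporter line, 1% charcoal/dextran FBS; titration, 16 h, 37 C; CCF4 loading 2 h RT; fluorescence 460/530 nm. Normalized to rosiglitazone 2 uM = 100%, DMSO = 0%.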

[17] = molecular target: Peroxisome proliferator-activated receptor gamma (Homo sapiens) (UniProt P37231); test: qHTS assay for small molecule antagonists of peroxisome proliferator-activated receptor gamma signaling (AID 588537; active = well fitted inhibition curve with a large enough effect in the signal ratio, with a control signal flat, not every such curve was filed as active; the % refers to the signal ratio;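 also: reporter cells co-stimulated with 50 nM rosiglitazone agonist during compound treatment; % of control where 0% means no effect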)
Procedure, shortened: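 PPARγ-UAS-bla HEK293 cells (3000/well) in 1% charcoal/dextran-stripped FBS are treated with compound, then stimulated with 50 nM rosiglitazone for 16 h at 37 °C. Read-out is CCF4 β-lactamase fluorescence after 2 h at RT. IC50 comes from Hill fits normalised to rosiglitazone and DMSO.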

[18] = qHTS assay for small molecule agonists of retinoid X receptor alpha signaling (AID 588544); conditions: HEK293T RXRa-UAS-bla, beta-lactamase reporter, 18 h; 530 nm emission;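 as to activation: 0% = DMSO basal wells and 100% = reference agonist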
[19] = molecular target: Retinoic acid receptor RXR-alpha (Homo sapiens) (UniProt P19793); test: as above
[20] = molecular target: Thyroid hormone receptor beta (Homo sapiens) (UniProt P10828); test: qHTS assay for small molecule agonists of thyroid hormone receptor beta signaling (AID 588545)
Procedure, shortened: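 Cells (2500/well) were seeded, incubated 4 hrs at 37 C, dosed with a compound series, incubated 18 hrs, loaded with CCF4 dye for 2 hrs at RT, then read for fluorescence. Data were scaled between DMSO (0%) and 10 nM T3 (100%).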

[21] = qHTS assay for small molecule antagonists of retinoid X receptor alpha signaling (AID 588546; active = well fitted inhibition curve with a large enough effect in the signal ratio, with a control signal flat, not every such curve was filed as active; the % refers to the signal ratio;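 also: cells stimulated with 9-cis-retinoic acid as agonist; % is scaled to controls: 0 for no effect and ±100 for the full control effect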); conditions: HEK293T RXRa-UAS-bla, beta-lactamase ratio, antagonist mode; measured here: W530 green channel, cytotoxicity proxy
Procedure, shortened: (§2)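 Beta-lactamase reporter inhibition, read as CCF4 fluorescence ratio (ex 405, em 460/530 nm) after 2 h at RT. HEK293T UAS-bla cells, 2500/well, were stimulated with 9-cis-RA at 500 or 100 nM final alongside test compound for 18 h at 37 C.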

[22] = molecular target: Retinoic acid receptor RXR-alpha (Homo sapiens) (UniProt P19793); test: as above; conditions: HEK293T RXRa-UAS-bla, beta-lactamase ratio, antagonist mode
Procedure, shortened: as §2

[23] = molecular target: Thyroid hormone receptor beta (Homo sapiens) (UniProt P10828); test: qHTS assay for small molecule antagonists of thyroid hormone receptor beta signaling (AID 588547; active = well fitted inhibition curve with a large enough effect in the signal ratio, with a control signal flat, not every such curve was filed as active; the % refers to the signal ratio;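 also: cells stimulated with 0.4 nM T3 agonist during compound exposure; series mostly up to about 77 µM; % is scaled to controls: 0 for no effect and ±100 for the full control effect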); conditions: TR-UAS-bla HEK293, beta-lactamase ratio, antagonist mode, 18 h
Procedure, shortened: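 TR-UAS-bla GripTite HEK293 cells in 2% charcoal/dextran FBS medium; compounds 0.59 nM to 92 uM with T3 at 0.4nM final, 18 h at 37 C. Beta-lactamase read by CCF4 fluorescence (460/530 nm); Hill fits gave IC50 and efficacy.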

[24] = qHTS assay for small molecule agonists of the antioxidant response element (ARE) signaling pathway (AID 651741; active = well fitted activation curve with a large enough effect in the signal ratio; the % refers to the signal ratio; also: % of control where 0% means no effect)
Procedure, shortened: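 CellSensor ARE-bla HepG2 cells (2,000/well) carrying ARE-driven beta-lactamase, exposed 16 h at 37 C. LiveBLAzer B/G FRET substrate added for 2 h at room temperature; fluorescence intensity read.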

[25] = qHTS assay for small molecule activators of the p53 signaling pathway (AID 651743; active = well fitted activation curve with a large enough effect in the signal ratio, not every such curve was filed as active; the % refers to the signal ratio; also: series mostly up to about 92 µM; % of control where 0% means no effect); conditions: HCT-116 p53RE-bla, beta-lactamase FRET ratio, 16 h; activation: stronger effect = higher value
Procedure, shortened: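 p53RE-bla HCT-116 cells carrying a beta-lactamase reporter under p53 response elements were exposed to compounds for 16 hours at 37 C. Reporter activity read as fluorescence after 2 hours at room temperature with LiveBLAzer B/G FRET substrate.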

[26] = qHTS assay for environmental chemicals that activate the Aryl hydrocarbon Receptor (AhR) signaling pathway (AID 651777; active = well fitted curve in the direction sought with a large enough effect; an effect the other way counts as inactive or inconclusive; also: % of control where 0% means no effect; nearly all actives have a fitted effect of over 15% in size); conditions: 1A2-DRE human hepatoma cells, luciferase, 24 h; activation: stronger effect = higher value
Procedure, shortened: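 Measured luciferase activity, read 30 min after One-Glo addition at room temperature, from human hepatoma cells bearing a dioxin response element–CYP1A2 promoter reporter and exposed to compound for 24 hr at 37 C.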

[27] = molecular target: Peroxisome proliferator-activated receptor alpha (Homo sapiens) (UniProt Q07869); test: qHTS assay for small molecule agonists of the peroxisome proliferator-activated receptor alpha (PPARalpha) signaling pathway (AID 651778; active = well fitted curve in the direction sought with a large enough effect; an effect the other way counts as inactive or inconclusive; also: % of control where 0% means no effect); conditions: PathHunter PPARalpha complementation, chemiluminescence, 6 h; stronger effect = higher value
Procedure, shortened: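 Enzyme-fragment complementation assay in which ligand-bound PPARalpha translocates and forms an active enzyme that generates chemiluminescence. Cells were plated overnight, exposed to compound for 6 hr at 37 C, and then given detection reagent for 60 min at room temperature.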

[28] = qHTS assay for small molecule agonists of the antioxidant response element (ARE) signaling pathway measured by Nrf2-dependant transcriptional activity (AID 720636; active = well fitted curve in the direction sought with a large enough effect in the repeat runs; an effect the other way counts as inactive or inconclusive;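 also: HepG2 cells with an ARE-driven luciferase reporter; % of control where 0% means no effect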)
Procedure, shortened: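 In HepG2 cells engineered with an Nrf2-responsive luciferase gene, ARE induction was quantified as luminescence after 16 hr compound treatment at 37 C.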

[29] = qHTS assay for small molecule agonists of the antioxidant response element (ARE) signaling pathway measured by Nrf2-dependant transcriptional activity - cell viability counter screen (AID 720653; active = well fitted curve in the direction sought with a large enough effect in the repeat runs; an effect the other way counts as inactive or inconclusive; also: % is scaled to controls: 0 for no effect and ±100 for the full control effect); conditions: ARE-bla HepG2 viability, CellTiter-Glo ATP luminescence, 16 h; max response: stronger effect = lower value
Procedure, shortened: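 ARE-bla HepG2 cells treated with compounds for 16 h at 37C; this counter screen measures viability as intracellular ATP by CellTiter-Glo luminescence after 30 min at room temperature.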

[30] = qHTS assay for cell viability of HEK293 cells (AID 743288; active = well fitted curve in the direction sought with a large enough effect; an effect the other way counts as inactive or inconclusive; also: % is scaled to controls: 0 for no effect and ±100 for the full control effect; nearly all actives have a fitted effect of over 50% in size); conditions: ATP luminescence (CellTiter-Glo), 18 h; max response: stronger effect = lower value
Procedure, shortened: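 Parental HEK293 cells, 2,000 per well, preincubated at least 5 h at 37 C, then exposed to compounds in DMSO for 18 h at 37 C. Viability by CellTiter-Glo ATP luminescence after 30 min at room temperature.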

[31] = qHTS assay for cell viability of the p53RE-bla HCT-116 cell line (AID 743292; active = well fitted curve in the direction sought with a large enough effect; an effect the other way counts as inactive or inconclusive; also: % is scaled to controls: 0 for no effect and ±100 for the full control effect; nearly all actives have a fitted effect of over 55% in size)
Procedure, shortened: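 Intracellular ATP of p53RE-bla HCT-116 cells measured by luciferase luminescence following 16 h compound incubation at 37 C; DMSO-only wells served as vehicle controls.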

[32] = molecular target: Nuclear receptor subfamily 1 group I member 2 (Rattus norvegicus) (UniProt Q9R1A7); test: qHTS assay for small molecule activators of the rat pregnane X receptor (rPXR) signaling pathway (AID 651751; call rule not given here; also: 0% is about no effect); conditions: rPXR reporter cells, luciferase (One-Glo), 24 h
[33] = qHTS assay for small molecule activators of the human pregnane X receptor (PXR) signaling pathway (AID 720659; call rule not given here; also: 0% is about no effect)

Peroxisome proliferator-activated receptor delta (Homo sapiens), sequence (Q03181 whole entry, looked up): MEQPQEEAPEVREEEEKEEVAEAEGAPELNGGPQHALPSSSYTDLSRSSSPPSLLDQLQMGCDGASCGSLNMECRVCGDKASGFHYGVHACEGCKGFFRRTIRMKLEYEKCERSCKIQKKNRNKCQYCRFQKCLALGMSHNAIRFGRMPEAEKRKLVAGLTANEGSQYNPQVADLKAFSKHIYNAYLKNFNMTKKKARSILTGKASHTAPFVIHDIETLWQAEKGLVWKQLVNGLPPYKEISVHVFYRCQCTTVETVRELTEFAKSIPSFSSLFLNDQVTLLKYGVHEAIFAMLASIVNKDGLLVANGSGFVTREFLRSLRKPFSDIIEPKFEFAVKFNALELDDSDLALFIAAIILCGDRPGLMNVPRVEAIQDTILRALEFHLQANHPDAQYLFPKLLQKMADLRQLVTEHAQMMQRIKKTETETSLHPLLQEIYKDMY
Alpha-galactosidase (Coffea arabica), sequence (Q42656 whole entry, looked up): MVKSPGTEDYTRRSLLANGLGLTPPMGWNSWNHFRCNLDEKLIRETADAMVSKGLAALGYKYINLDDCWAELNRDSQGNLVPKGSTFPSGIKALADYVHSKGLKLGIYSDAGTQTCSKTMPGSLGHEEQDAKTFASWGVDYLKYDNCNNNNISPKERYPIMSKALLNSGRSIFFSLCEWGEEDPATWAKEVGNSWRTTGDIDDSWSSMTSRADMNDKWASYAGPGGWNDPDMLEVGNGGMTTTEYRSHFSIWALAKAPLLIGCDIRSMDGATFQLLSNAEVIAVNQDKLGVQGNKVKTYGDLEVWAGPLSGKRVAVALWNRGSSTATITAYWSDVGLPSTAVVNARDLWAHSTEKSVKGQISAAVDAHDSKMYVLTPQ
Nucleoprotein (Lymphocytic choriomeningitis virus (strain Armstrong)), sequence (P09992 whole entry, looked up): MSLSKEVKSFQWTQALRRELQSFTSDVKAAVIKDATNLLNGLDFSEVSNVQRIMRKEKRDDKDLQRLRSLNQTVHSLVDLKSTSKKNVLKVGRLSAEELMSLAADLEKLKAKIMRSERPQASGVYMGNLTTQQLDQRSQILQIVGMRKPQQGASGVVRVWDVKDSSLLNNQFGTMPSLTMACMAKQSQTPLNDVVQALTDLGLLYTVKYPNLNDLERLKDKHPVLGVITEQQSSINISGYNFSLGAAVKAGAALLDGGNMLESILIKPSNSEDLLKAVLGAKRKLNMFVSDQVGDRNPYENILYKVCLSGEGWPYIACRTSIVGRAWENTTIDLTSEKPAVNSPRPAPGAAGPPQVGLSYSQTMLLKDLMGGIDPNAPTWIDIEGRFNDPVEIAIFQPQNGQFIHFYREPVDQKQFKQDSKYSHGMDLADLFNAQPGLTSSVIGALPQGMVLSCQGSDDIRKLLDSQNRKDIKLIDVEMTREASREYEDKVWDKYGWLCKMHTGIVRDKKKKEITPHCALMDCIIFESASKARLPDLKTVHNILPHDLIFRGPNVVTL
Glucocorticoid receptor (Homo sapiens), sequence (P04150 whole entry, looked up): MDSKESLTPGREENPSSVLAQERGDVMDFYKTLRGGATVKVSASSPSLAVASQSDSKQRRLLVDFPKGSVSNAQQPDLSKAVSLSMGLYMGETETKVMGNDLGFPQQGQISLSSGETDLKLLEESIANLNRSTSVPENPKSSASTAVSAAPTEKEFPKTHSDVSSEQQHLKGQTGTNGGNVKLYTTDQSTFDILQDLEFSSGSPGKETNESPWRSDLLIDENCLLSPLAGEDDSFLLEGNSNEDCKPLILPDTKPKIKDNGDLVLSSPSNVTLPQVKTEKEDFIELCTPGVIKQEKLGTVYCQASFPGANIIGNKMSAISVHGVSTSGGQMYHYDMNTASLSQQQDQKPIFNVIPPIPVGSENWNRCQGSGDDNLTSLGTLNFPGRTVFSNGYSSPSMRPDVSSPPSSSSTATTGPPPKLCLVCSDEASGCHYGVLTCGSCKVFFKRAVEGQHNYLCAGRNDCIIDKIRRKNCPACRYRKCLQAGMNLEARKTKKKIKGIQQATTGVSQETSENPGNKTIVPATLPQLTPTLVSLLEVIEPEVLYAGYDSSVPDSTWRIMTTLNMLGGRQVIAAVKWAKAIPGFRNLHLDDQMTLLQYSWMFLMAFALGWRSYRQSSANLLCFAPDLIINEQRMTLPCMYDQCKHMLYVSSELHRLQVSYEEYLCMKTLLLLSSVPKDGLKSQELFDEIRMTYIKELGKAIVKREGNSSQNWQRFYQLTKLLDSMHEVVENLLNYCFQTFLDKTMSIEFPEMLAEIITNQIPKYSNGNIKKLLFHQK
Bile acid receptor (Homo sapiens), sequence (Q96RI1 whole entry, looked up): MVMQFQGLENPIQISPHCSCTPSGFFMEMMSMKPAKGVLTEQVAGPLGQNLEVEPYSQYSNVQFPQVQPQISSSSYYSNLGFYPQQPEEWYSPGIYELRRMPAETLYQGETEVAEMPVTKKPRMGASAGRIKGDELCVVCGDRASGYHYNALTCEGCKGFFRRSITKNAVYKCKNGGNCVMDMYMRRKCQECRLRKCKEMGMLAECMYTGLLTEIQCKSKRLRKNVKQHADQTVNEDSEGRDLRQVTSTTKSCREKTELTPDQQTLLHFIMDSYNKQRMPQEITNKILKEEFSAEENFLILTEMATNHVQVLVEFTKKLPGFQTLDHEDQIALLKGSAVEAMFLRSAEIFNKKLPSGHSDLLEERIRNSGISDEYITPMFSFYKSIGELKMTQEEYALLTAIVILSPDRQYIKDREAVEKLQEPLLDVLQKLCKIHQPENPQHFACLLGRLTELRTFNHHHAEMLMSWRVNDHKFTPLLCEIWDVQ
Peroxisome proliferator-activated receptor gamma (Homo sapiens), sequence (P37231 whole entry, looked up): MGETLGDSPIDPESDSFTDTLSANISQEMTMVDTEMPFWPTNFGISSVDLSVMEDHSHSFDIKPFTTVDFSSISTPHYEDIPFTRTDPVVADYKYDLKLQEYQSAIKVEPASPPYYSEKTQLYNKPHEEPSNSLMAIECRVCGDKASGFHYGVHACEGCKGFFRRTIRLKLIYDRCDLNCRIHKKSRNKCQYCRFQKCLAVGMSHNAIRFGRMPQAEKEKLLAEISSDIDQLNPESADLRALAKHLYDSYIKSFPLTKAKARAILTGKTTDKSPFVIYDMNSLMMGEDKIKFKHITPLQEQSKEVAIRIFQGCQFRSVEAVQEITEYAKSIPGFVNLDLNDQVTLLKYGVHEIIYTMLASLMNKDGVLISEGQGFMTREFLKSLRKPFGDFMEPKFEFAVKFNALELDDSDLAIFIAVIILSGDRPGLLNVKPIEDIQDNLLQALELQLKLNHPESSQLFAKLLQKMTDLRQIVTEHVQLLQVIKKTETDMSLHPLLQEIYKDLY
Thyroid hormone receptor beta (Homo sapiens), sequence (P10828 whole entry, looked up): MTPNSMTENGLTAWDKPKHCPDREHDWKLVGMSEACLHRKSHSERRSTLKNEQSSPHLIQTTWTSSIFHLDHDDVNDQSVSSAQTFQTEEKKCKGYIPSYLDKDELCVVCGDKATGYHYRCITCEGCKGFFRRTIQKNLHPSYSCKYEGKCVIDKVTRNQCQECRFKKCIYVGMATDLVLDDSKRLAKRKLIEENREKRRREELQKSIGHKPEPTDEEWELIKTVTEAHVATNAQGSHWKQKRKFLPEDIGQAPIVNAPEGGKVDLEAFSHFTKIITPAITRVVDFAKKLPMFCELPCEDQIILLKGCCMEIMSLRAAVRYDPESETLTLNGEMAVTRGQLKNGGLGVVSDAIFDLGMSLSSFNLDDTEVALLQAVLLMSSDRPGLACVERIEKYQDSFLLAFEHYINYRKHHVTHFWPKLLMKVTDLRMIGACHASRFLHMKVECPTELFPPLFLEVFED
Retinoic acid receptor RXR-alpha (Homo sapiens), sequence (P19793 whole entry, looked up): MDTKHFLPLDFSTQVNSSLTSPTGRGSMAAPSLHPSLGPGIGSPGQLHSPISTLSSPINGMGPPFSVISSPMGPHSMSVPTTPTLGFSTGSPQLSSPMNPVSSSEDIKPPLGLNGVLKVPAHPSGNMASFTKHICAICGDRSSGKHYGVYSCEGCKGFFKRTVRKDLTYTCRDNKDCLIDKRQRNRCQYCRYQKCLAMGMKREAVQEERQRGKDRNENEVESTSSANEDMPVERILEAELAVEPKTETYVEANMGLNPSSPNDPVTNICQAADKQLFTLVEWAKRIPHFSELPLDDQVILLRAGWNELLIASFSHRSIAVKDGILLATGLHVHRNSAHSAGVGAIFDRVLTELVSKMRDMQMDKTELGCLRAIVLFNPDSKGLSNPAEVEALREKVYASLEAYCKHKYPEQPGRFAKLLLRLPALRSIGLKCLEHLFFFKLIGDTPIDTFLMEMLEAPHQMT
Estrogen receptor (Homo sapiens), sequence (P03372 whole entry, looked up): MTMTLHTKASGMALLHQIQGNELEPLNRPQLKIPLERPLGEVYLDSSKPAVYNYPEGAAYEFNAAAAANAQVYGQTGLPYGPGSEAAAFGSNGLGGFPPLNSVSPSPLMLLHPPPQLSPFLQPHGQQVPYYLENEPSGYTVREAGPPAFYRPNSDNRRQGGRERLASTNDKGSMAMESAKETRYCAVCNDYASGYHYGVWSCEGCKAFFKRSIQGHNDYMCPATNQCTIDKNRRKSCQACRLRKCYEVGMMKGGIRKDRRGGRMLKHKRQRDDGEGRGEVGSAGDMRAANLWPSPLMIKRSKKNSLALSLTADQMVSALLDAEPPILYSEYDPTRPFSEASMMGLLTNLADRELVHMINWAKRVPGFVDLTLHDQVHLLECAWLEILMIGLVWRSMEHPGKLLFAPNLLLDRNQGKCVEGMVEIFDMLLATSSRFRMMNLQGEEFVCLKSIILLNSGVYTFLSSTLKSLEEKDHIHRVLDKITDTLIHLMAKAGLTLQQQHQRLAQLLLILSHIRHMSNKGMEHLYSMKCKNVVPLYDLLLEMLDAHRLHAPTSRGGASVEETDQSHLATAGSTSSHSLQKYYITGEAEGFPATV

CC(C)Cn1c(=O)n(C)c(=O)c2[nH]cnc21
inactive: outcome [1] | outcome [2] | outcome [3] | Potency [4] | Potency [5] | Potency [6] | Potency [7]

CN(C)S(=O)(=O)c1ccc2c(c1)/C(=C/c1cc3c([nH]1)CCCC3)C(=O)N2
inactive: outcome [1] | outcome [2] | outcome [3] | Potency [4] | Potency [5] | Potency [6] | Potency [7]

CCC(=O)OCCc1ccccc1
inactive: activation [8] 0.429% | Potency [9] | Potency [4] | Potency [5] | Potency [6] | Potency [7]

CCCCC=O
inactive: activation [8] 1.59% | Potency [4] | Potency [5] | Potency [6] | Potency [7]

C[C@H]1O[C@H](OC2[C@@H](O)[C@@H](O)C(O)[C@H](O)[C@H]2O)[C@@H](N)C[C@@H]1N=C(N)C(=O)O (some centres undefined)
-16.5%: max response [14]
inactive: Potency [10] | Potency [11] | activation [12] -3.89% | Potency [13] | Potency [9] | outcome [15] | outcome [16] | Potency [17] | outcome [19] | Potency [20] | max response [22] -1.33% | activity change % (negative = inhibition) [23] 1.51% | Potency [24] | activation [25] 0.472% | activation [26] -0.0561% | max response [27] -0.85% | Potency [28] | max response [29] 3.51% | max response [30] 0.169% | outcome [31] | Potency [4] | Potency [5] | Potency [6] | Potency [7] | max response [32] -0.488% | outcome [33]
-6.74%: max response [21]
-7.18%: max response [18]

From PubChem BioAssay (NCATS)
